Sampled rows, rich in hits. Any-hit rate of the full collection: about 13%.
HCMV inh – qHTS Assay for inhibitors of the human cytomegalovirus (HCMV); HFF cells, HCMV-luciferase reporter, 72 h; active compounds read low; activity change, negative = inhibition, % at 57.5 µM; 410,000 tested, 4.5% active; in the data active = activity change below about -60%; inconclusive = no clear call, values can overlap the other calls; inactive = above about -39%
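HFF cells seeded 16 h at 37C, treated with compounds, infected with luciferase-reporter HCMV at MOI 1 PFU/cell; luciferase read at 72 h post infection, normalized to buffer-only and Salinomycin controls.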
HCV inh – qHTS Assay for Inhibitors of Hepatitis C Virus (HCV); AID 651820, 2012; Huh7.5.1 HCVcc-Cre infection, luciferase reporter, 44 h; Potency, µM (doses to about 41.8 µM), for the others: at the top dose activity change, negative = inhibition, most hits filed as inhibitors; 340,000 tested, 3.4% active; also: potency is read from the fitted curve at half-maximal effect
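Infectious HCVcc-Cre (~0.5 moi) was added to cells just after compound, with cells seeded 4 h earlier at 1,000 per well. Luciferase activity after 44 h culture reported infection; substrate was incubated 15 min at room temperature before reading.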
Pf growth 96h – Primary qHTS for delayed death inhibitors of the malarial parasite plastid, 96 hour incubation; P. falciparum luciferase reporter growth, 96 h; Potency, µM (highest dose often 28.7 µM), without a hit: top-dose activity change, negative = inhibition, hits mostly inhibitors; 320,000 tested, 6.9% active; AID 504834, 2011; also: potency is read from the fitted curve at half-maximal effect
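Two-generation exposure (96 h) targets delayed-death phenotype. Reporter parasites carrying integrated firefly luciferase, in red cells at 2% hematocrit and 0.05% parasitemia final, kept at 37 C, 5% CO2; luminescence loss indicates inhibition.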
Pf growth 48h – Primary qHTS for delayed death inhibitors of the malarial parasite plastid, 48 hour incubation; AID 504832, 2011; Potency, µM (doses to about 28.7 µM), for the others: at the top dose activity change, negative = inhibition, usual class: inhibitors; 310,000 tested, 5.9% active; P. falciparum luciferase growth in erythrocytes, 48 h; also: potency is read from the fitted curve at half-maximal effect
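Luminescence readout; reporter = integrated firefly luciferase in P. falciparum. RBC culture at 2% hematocrit, 0.1% parasitemia final, 37 C/5% CO2; decreased signal taken as growth inhibition.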
* marks the source's active call; other numbers are inactive results; ! = not confirmed by another sample. Unless noted, calls follow the shape of the dose curve; as a rule, active = well fitted inhibition curve with a large enough effect; inconclusive = small, poorly fitted or top-dose-only effect, or another doubt; inactive = no such curve, though single readings can be large or run the other way. % is scaled to controls: 0 for no effect and ±100 for the full control effect.

What do the screens show for `COc1cccc(N2CCN(C(=O)C3CCC(=O)N(C4CCCCCC4)C3)CC2)c1` (configuration not stated)?
HCMV inh: 22.4; HCV inh: inconclusive; Pf growth 96h: inconclusive; Pf growth 48h: 8.28µM*

Results for O=C(O)CCn1cnc2onc(-c3ccccc3Cl)c2c1=O ?
HCMV inh: 11.7

How did CCCCNC(=O)C1C(c2ccc(C(F)(F)F)cc2)=Nc2ccccc2N1C(=O)c1ccc2nc(C)[nH]c2c1 (configuration not stated) do in these assays?
HCMV inh: -86.4*

Results for CCCCN(C)CCNC(=S)Nc1ccc2nc(N3CCN(CC)CC3)cc(C)c2c1 ?
HCMV inh: -3.8; HCV inh: inconclusive; Pf growth 96h: inconclusive; Pf growth 48h: 2.33µM*

How did CCC(=O)N1CCN(CCN=Cc2c(O)n(C)c(=O)n(C)c2=O)CC1 do in these assays?
HCMV inh: 16.4; HCV inh: 22.0%; Pf growth 96h: -0.6%; Pf growth 48h: 14.1%

Results for Cc1nn(-c2ccccc2)c(N)c1-c1ccccc1 ?
HCMV inh: -10.2; HCV inh: 0.6%; Pf growth 96h: 239.8%; Pf growth 48h: 91.9%

Results for Cc1ccc(Cn2c(C)c3cnn(CC(=O)NC4CCCC4)c(=O)c3c2C)cc1 ?
HCMV inh: -16.0; HCV inh: 5.6%; Pf growth 96h: 9.28µM*; Pf growth 48h: 1.3%

Results for Cc1ncsc1C(=O)N1N=C2/C(=C/c3ccc(N4CCOCC4)cc3)CCCC2C1c1ccc(N2CCOCC2)cc1 (configuration not stated) ?
Pf growth 96h: 5.22µM*; Pf growth 48h: inconclusive

How did CCc1cccc(NC(=O)CCS(=O)(=O)c2ccc3nc(C)sc3c2)c1 do in these assays?
HCMV inh: -17.3

What do the screens show for `Cc1cccc(NC(=O)Cn2nnc(C(=O)NCc3ccco3)c2N)c1`?
HCMV inh: 122.2; HCV inh: 5.8%; Pf growth 96h: inconclusive; Pf growth 48h: 11.2%

How did CCc1ccc(NC(=O)N(Cc2ccc(C)cc2)Cc2cccn2-c2nnc(N3CCCC3=O)s2)cc1 do in these assays?
HCMV inh: -7.0

What do the screens show for `Cc1cccc(NC(=O)CSc2nnc(-c3cccs3)o2)c1`?
HCMV inh: 53.5

What do the screens show for `O=C(COc1ccc(F)cc1Cl)Nc1cccc(S(=O)(=O)N2CCCCCC2)c1`?
HCMV inh: -17.0; HCV inh: inconclusive; Pf growth 96h: 13.1µM*; Pf growth 48h: inconclusive

How did COc1ccc(C(=O)Oc2ccc(/C=N/NC(=O)c3ccccc3OC)cc2[N+](=O)[O-])cc1 do in these assays?
HCMV inh: 65.6; HCV inh: 24.0%; Pf growth 96h: -2.1%; Pf growth 48h: 10.5%

What do the screens show for `COc1cccc(CNCCc2ccc(F)cc2)c1`?
HCMV inh: 30.7; HCV inh: 2.4%; Pf growth 96h: 17.0%

Results for N#C/C(=C/c1ccc(N2CCOCC2)o1)c1ccc(Br)cc1 ?
HCMV inh: 71.8; HCV inh: inconclusive; Pf growth 96h: 5.22µM*; Pf growth 48h: 76.0%

Results for COc1ccc(N2CC(NC(=O)COc3ccc4ccccc4c3)CC2=O)cc1OC (configuration not stated) ?
HCMV inh: -0.9

Results for CCc1ccc(CNC(=O)c2ccc3c(c2)nc2n3CCOC2)cc1 ?
HCMV inh: -3.1

How did COc1ccccc1N(CC(=O)NCc1ccccn1)S(C)(=O)=O do in these assays?
HCMV inh: -65.8*; HCV inh: 0.9%; Pf growth 96h: inconclusive; Pf growth 48h: -25.1%

What do the screens show for `CC(=O)Nc1cc(-c2ccccc2N(C)C)cn2c(-c3ccc(S(C)(=O)=O)cc3)cnc12`?
HCMV inh: -38.4

How did COCCCNc1nc2c(c(=O)n(C)c(=O)n2C)n1Cc1ccccc1 do in these assays?
HCMV inh: -5.6

How did OC(c1ccccc1)C1CN(Cc2ccccc2)CCC1(O)c1ccccc1 (configuration not stated) do in these assays?
HCMV inh: -1.7; HCV inh: 8.8%; Pf growth 96h: -1.5%; Pf growth 48h: 0.738µM*

Results for CCC(C)(C)C1CCC(NC(=O)c2ccc(S(=O)(=O)N3CCOCC3)cc2)CC1 (configuration not stated) ?
HCMV inh: inconclusive; HCV inh: inconclusive; Pf growth 96h: 14.7µM*; Pf growth 48h: 10.4µM*

Results for O=C(NC(=S)Nc1ccccn1)c1ccc(-c2ccccc2)cc1 ?
HCMV inh: -20.0; HCV inh: inconclusive; Pf growth 96h: inconclusive; Pf growth 48h: 115.7%

Results for NC(CCC(=O)N[C@@H](CS)C(=O)NCC(=O)O)C(=O)O (some centres not stated) ?
Pf growth 96h: 3.01µM*; Pf growth 48h: 2.13µM*

Results for Cn1c(-c2cccc(Br)c2)cnc1NCc1cccc(F)c1 ?
HCMV inh: -21.0

What do the screens show for `COCCNC(=O)C1CCN(S(=O)(=O)c2ccc3c(c2)CCCN3C(C)=O)CC1`?
HCMV inh: 3.5

What do the screens show for `Cc1cc(C(C)(C)C)oc1C(=O)N(CC(=O)NC1CCCC1)c1cccc(C(F)(F)F)c1`?
HCV inh: inconclusive; Pf growth 96h: 11.7µM*; Pf growth 48h: 9.28µM*

How did CCc1ccc(NC(=O)NNC(=O)c2ccc3ccccc3c2O)cc1 do in these assays?
HCMV inh: -82.3*; HCV inh: 5.6%; Pf growth 96h: -14.2%; Pf growth 48h: -7.4%

What do the screens show for `COc1ccccc1C(O)c1ncc(-c2ccccc2C)[nH]1` (configuration not stated)?
HCMV inh: -21.3

Results for Cc1ccccc1Oc1cc(-n2ncc(Cl)c(Cl)c2=O)ncn1 ?
HCMV inh: -105.3*; HCV inh: inconclusive; Pf growth 96h: -28.9%; Pf growth 48h: inconclusive

How did CC1=Nc2cc(C(=O)NCCCN3CCOCC3)ccc2Sc2c(C)ccc(C)c21 do in these assays?
HCMV inh: -68.5*; HCV inh: inconclusive; Pf growth 96h: -5.6%; Pf growth 48h: inconclusive

What do the screens show for `CCN(CC)CCCNC(=O)c1nn2c(C(F)(F)F)cc(-c3ccccc3)nc2c1Cl`?
HCMV inh: 0.4; HCV inh: 3.98µM*; Pf growth 96h: inconclusive; Pf growth 48h: 0.0%

Results for COc1ccc(-c2c(C)nn3c4c(cnc23)C(=O)CC(c2ccc(C)cc2)C4)cc1 (configuration not stated) ?
HCMV inh: 8.8

What do the screens show for `CC[C@H](NC(C)C)[C@H](O)c1ccc(O)c2[nH]c(=O)ccc12`?
Pf growth 96h: 0.239µM*; Pf growth 48h: -27.3%

How did Cn1c(SCC(=O)N2CCN(c3ccccc3)CC2)nnc1-c1c[nH]c2ccccc12 do in these assays?
HCMV inh: -79.6*; HCV inh: inconclusive; Pf growth 96h: 7.38µM*

What do the screens show for `COc1ccc(-c2nc(SCC(=O)Nc3ccc4c(c3)OCO4)c(-c3ccccc3)[nH]2)cc1`?
HCMV inh: -28.2

Screens as filed in PubChem.
